The text below walks through data of PubChem BioAssay (NCI).

Compounds without any hit were thinned out: in the full panel of roughly 83,000, 20% have a hit.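 48-hour exposure, single concentration, 96-well plates; percent growth endpoint where 0 means no net growth. Active: below 10.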 Values without a mark were called inactive. Activity calls are given as the source filed them.

The experiment has as its system OVCAR-4 ovarian. Briefly: NCI-60 one-dose screen, 48 h (100 = growth as untreated, 0 = no growth, -100 = all killed). The conditions noted are these: 10 µM unless noted. The procedure:
Growth inhibition of the OVCAR-4 human tumor cell line is measured as a screen for anti-cancer activity. Cells are grown in 96 well plates and exposed to the test compound for 48 hours. Compounds are tested at a single concentration, which is 10^-5 M for most compounds. The reported endpoint is percent growth (GI% or GIPRCNT), where numbers from 0 - 100% represent growth inhibition, and numbers from -100% - 0 represent cell death. For example, a value of 40 represents 60% growth inhibition. A value of 0 means no net growth occurred over the course of the experiment. A value of -40 indicates 40% of cells at the beginning of the experiment died by the end of the experiment. A value of -100 means all cells are dead at the end of the experiment.
NCI-60 Human Tumor Cell Lines Screen was performed using the standard one-dose NCI protocol, which is described in more detail at https://dtp.cancer.gov/discovery_development/nci-60/default.htm.
Compounds with GIPRCNT values below 10 were considered active. Activity score was based on GIPRCNT using the following formula: […]
Score is 0 for GIPRCNT values of 100 or above, 50 for GIPRCNT values of 0, and 100 for GIPRCNT values of -100.
Take `CC1(C)C=Cc2cc(/C(N)=N/C(N)=N/c3nc4ccccc4s3)ccc2O1`: the growth is 82.7%.

For `Cc1cc(C)cc(NC2=C(Cl)C(=O)c3nc(C)ccc3C2=O)c1`, the growth was -5.74% (active).

Regarding `CCOc1cccc(/C(N)=N/C(N)=N/c2nc3ccccc3s2)c1`, the growth is 95.1%.

For the molecule `COc1cc(C(C)=C(c2ccc(OCCN(C)C)cc2)c2ccc(OCCN(C)C)cc2)ccc1F`, the growth was 108%.

Regarding `CCN1CCN(c2ccc(NC(=O)Nc3ccc4c(ccn4-c4ccnc(C(=O)NC)c4)c3)cc2C(F)(F)F)CC1`, the growth is 87%.

Take `Cc1ccc(NC(=O)/C=C/c2ccc(OCCCOc3ccc4c(C)cc(=O)oc4c3)cc2)cc1`: the growth is 19.9%.

On to `CN1CCN(c2ccc(Nc3nc(NCCNS(=O)(=O)c4ccc(Cl)cc4)c4sccc4n3)cc2)CC1`, for which the growth is 84%.

Consider `O=C(COc1ccc(/C=C2\C(=O)Nc3ccc(Cl)cc32)cc1)Nc1ccc(Cl)cc1`, for which the growth was 59.2%.

As for `CN1CCN(Cc2ccc(NC(=O)c3cncc(C#Cc4cnc5ccc(OCC(F)F)nn45)c3)cc2C(F)(F)F)CC1`, the growth is -62.6% (active).

Turning to `Cc1ccc(C(=O)Nc2ccc(CNCCN3CCNCC3)c(C(F)(F)F)c2)cc1C#Cc1cnc2cccnn12`, the growth is -23% (active).

For the molecule `C=C(C)[C@@H]1CC[C@]2(C(=O)NC3CCCCC3)CC[C@]3(C)[C@H](CC[C@@H]4[C@@]5(C)CC[C@H](N)C(C)(C)[C@@H]5CC[C@]43C)[C@@H]12`, the growth is 96.4%.

Turning to `O=C(CN1CCN(c2cc(=O)[nH]c3ccc(F)cc23)CC1)N(c1ccccc1)c1ccccc1`, the growth is 101%.

Regarding `Cc1[nH]c(C(=O)Nc2ccccc2OCc2cccc(C(=O)NC3CCNC3)c2)c(Cl)c1Cl` (stereo not given), the growth is 68.3%.

As for `CN1CCN(Cc2ccc(NC(=O)c3cncc(C#Cc4cnc5ccc(NCCO)nn45)c3)cc2C(F)(F)F)CC1`, the growth was -9.76% (active).

For `COc1ccc(-c2cc(-c3ccc(N(C)C)cc3)n3c(n2)nc2ccccc23)cc1`, the growth is 56.7%.

For the molecule `Cn1cc(-c2nnc(N)nc2-c2c[nH]c3ccc(F)cc23)c2cc(Br)ccc21`, the growth was 50.1%.

Take `O=C(/C=C/c1cccc(Br)c1)c1cccc(OCCCCOc2cccc(C(=O)/C=C/c3cccc(Br)c3)c2)c1`: the growth is 109%.

As for `CC1(C)CC[C@]2(C(=O)NCCCCCCN(CCCN)CCCN)CC[C@]3(C)C(=CC[C@@H]4[C@@]5(C)CC[C@H](O)C(C)(C)[C@@H]5CC[C@]43C)[C@@H]2C1`, the growth was 109%.

For `C#Cc1nc(/C=C\CCCCCCC(=O)NO)cs1`, the growth is 69.9%.

As to `COc1ccc(C2c3[nH]c4ccc(Cl)cc4c3CCN2c2oc(CO)nc2C#N)cc1` (stereo not given), the growth is 69.7%.

Consider `O=C(/C=C/c1ccccc1Cl)Nc1ncc(Cc2cc(Cl)ccc2Cl)s1`, for which the growth is 53.8%.

`NCCNC(=O)c1cccc(COc2ccccc2NC(=O)c2cc(Cl)c(Cl)[nH]2)c1`: the growth is 97.7%.

`Fc1ccc2nc(-c3cnn4cccnc34)sc2c1`: the growth is 63.5%.

Turning to `C/C(CC1(O)C(=O)Nc2ccccc21)=N\O` (stereo not given), the growth is 95.1%.

For `C=C(C)[C@@H]1CC[C@]2(COP(=O)(OCC)OCC)CC[C@]3(C)[C@H](CC[C@@H]4[C@@]5(C)CC[C@H](OP(=O)(OCC)OCC)C(C)(C)[C@@H]5CC[C@]43C)[C@@H]12`, the growth is 65.5%.

With `CCCCCc1ccc(S(=O)(=O)Nc2cc(-c3csc(N)n3)ccc2OC)cc1`, the growth is 100%.

`O=C1Nc2ccc(F)cc2/C1=C\C(=O)c1ccc(NS(=O)(=O)c2ccccc2)cc1`: the growth was 93.2%.

Regarding `C#C[C@]1(O)CC[C@H]2[C@@H]3CC=C4c5sc(Nc6cccc(F)c6)nc5CC[C@]4(C)[C@H]3CC[C@@]21C`, the growth was 44.5%.

For `Cc1cc(NS(=O)(=O)c2ccc(NC(=O)CSc3nc4ccccc4c(=O)n3-c3ccccc3)cc2)no1`, the growth was 102%.

As for `CC1=C(C)C(=O)C(Nc2cccc(C(F)(F)F)c2)=C(Br)C1=O`, the growth is 81.4%.

For the molecule `O=C1/C(=C/c2cc(F)cc(F)c2)Cc2cc3c(cc21)OCO3`, the growth was 61.9%.

For the molecule `COc1ccc2c(c1)c(-c1nn3cc(-c4ccncc4)nc3s1)cn2C`, the growth was 82.3%.

Consider `COc1cc(NC(=O)Nc2cccc(-c3cc(=O)c4c(OC)c(OC)c(OC)cc4o3)c2)cc(OC)c1OC`, for which the growth was 65.5%.

As for `Cc1ccc(-c2csc(N/N=C/c3cccs3)n2)cc1`, the growth was 59.6%.

Take `O=C(Nc1ccc(N=Cc2c(O)[nH]c3ccccc23)cc1)Nc1ccc(S(=O)(=O)Nc2ncccn2)cc1`: the growth is 101%.

On to `CN1CCN(CC#CCn2c3c(c4ccccc42)C[C@]2(C)[C@H]4CC=C5[C@@H]6CC(C)(C)CC[C@]6(C(=O)N6CCOCC6)CC[C@@]5(C)[C@]4(C)CC[C@H]2C3(C)C)CC1`, for which the growth is 88.1%.

As to `Cc1cc2nc3c4cc(C#N)ccc4n(CCN(C)C)c3nc2cc1C`, the growth was 0.732% (active).

On to `O=C1CSC(c2cn(-c3ccccc3)nc2-c2ccc(Cl)cc2)N1c1ccccc1` (stereo not given), for which the growth was 110%.

As to `CC(=O)Nc1nc(C)c(-c2csc(Nc3ccccc3)n2)s1`, the growth was 54.7%.

Regarding `O=C(NCCNc1cc(-c2cn(-c3ccccc3)nc2-c2cccc(O)c2)ccn1)Nc1cc(C(F)(F)F)cc(C(F)(F)F)c1`, the growth is 91.6%.
